# ChEMBL document CHEMBL5724796, “Tm Shift (DSF) assay results for EUbOPEN Chemogenomics Library” (2024)
# Key:
# Settings in all cases: Compound concentration 20.0 uM
# [1] = target: Tyrosine-protein kinase ABL1 (Homo sapiens) (UniProt P00519)
# [2] = target: Bromodomain-containing protein 4 (Homo sapiens) (UniProt O60885)
# [3] = target: Cyclin-dependent kinase 2 (Homo sapiens) (UniProt P24941)
# [4] = target: Casein kinase I isoform delta (Homo sapiens) (UniProt P48730)
# [5] = target: Glycogen synthase kinase-3 beta (Homo sapiens) (UniProt P49841)
# Sequence of Glycogen synthase kinase-3 beta (Homo sapiens) (P49841 whole entry, looked up): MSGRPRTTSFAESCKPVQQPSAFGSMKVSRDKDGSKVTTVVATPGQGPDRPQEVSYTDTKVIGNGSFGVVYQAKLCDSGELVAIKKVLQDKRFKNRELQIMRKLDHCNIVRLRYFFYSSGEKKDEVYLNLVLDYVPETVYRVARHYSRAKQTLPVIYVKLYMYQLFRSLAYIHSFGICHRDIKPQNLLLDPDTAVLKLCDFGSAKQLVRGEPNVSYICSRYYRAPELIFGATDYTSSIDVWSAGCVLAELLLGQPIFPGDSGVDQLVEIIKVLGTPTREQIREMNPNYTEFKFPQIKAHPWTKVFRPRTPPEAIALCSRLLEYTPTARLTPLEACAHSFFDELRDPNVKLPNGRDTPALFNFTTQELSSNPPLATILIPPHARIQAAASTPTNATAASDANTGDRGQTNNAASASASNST
# [6] = target: Mitogen-activated protein kinase 1 (Homo sapiens) (UniProt P28482)
# Sequence of Mitogen-activated protein kinase 1 (Homo sapiens) (P28482 whole entry): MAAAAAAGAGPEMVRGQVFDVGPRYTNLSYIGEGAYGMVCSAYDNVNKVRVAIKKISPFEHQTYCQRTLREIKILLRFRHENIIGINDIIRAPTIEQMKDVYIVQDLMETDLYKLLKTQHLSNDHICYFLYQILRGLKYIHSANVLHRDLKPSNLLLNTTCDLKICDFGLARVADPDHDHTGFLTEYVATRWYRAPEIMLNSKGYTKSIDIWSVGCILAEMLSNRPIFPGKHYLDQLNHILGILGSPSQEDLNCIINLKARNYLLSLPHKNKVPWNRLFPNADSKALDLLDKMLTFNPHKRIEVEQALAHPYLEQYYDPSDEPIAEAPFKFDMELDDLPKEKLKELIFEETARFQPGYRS
# [7] = target: T1, Aurora kinase A (Homo sapiens) (UniProt O14965)
# T1 sequence (whole entry): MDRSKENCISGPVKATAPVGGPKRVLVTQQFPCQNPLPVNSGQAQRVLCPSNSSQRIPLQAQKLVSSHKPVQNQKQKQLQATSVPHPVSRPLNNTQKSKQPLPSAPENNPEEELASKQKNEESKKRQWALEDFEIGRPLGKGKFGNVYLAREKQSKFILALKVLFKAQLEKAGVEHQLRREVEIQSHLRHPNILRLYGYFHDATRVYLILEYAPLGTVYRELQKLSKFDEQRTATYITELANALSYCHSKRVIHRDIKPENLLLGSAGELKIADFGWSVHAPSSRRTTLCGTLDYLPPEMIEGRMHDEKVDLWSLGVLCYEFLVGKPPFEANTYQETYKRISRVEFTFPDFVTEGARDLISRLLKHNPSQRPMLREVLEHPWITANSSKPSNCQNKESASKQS
# [8] = target: T2, Transcription intermediary factor 1-alpha (Homo sapiens) (UniProt O15164)
# T2 sequence (whole entry): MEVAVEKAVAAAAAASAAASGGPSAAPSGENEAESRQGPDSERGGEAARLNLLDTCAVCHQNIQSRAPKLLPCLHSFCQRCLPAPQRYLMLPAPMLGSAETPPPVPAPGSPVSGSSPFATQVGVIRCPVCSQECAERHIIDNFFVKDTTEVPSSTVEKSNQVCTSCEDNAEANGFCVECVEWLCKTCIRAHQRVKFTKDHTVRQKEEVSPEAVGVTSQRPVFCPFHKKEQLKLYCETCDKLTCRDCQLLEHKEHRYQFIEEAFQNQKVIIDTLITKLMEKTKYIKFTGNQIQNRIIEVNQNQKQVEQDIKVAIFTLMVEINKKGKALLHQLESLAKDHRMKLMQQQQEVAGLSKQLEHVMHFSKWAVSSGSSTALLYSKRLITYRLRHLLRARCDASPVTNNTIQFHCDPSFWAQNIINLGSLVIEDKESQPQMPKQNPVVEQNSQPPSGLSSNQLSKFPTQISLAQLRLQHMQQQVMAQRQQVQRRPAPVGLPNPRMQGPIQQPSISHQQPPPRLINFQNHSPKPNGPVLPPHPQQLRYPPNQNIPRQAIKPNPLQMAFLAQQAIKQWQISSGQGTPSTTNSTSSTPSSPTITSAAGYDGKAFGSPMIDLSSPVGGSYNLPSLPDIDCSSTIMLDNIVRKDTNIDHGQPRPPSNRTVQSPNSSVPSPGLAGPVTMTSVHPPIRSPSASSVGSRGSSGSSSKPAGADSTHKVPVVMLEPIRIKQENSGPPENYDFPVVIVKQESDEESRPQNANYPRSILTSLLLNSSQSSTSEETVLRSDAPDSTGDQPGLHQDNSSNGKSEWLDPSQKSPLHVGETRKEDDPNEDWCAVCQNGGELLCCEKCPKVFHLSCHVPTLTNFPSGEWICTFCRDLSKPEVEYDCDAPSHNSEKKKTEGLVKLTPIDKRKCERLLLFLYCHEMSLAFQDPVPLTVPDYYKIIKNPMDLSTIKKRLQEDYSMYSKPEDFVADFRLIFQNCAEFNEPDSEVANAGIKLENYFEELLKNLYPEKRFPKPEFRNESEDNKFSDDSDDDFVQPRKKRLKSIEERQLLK
# Sequence of Tyrosine-protein kinase ABL1 (Homo sapiens) (P00519 whole entry): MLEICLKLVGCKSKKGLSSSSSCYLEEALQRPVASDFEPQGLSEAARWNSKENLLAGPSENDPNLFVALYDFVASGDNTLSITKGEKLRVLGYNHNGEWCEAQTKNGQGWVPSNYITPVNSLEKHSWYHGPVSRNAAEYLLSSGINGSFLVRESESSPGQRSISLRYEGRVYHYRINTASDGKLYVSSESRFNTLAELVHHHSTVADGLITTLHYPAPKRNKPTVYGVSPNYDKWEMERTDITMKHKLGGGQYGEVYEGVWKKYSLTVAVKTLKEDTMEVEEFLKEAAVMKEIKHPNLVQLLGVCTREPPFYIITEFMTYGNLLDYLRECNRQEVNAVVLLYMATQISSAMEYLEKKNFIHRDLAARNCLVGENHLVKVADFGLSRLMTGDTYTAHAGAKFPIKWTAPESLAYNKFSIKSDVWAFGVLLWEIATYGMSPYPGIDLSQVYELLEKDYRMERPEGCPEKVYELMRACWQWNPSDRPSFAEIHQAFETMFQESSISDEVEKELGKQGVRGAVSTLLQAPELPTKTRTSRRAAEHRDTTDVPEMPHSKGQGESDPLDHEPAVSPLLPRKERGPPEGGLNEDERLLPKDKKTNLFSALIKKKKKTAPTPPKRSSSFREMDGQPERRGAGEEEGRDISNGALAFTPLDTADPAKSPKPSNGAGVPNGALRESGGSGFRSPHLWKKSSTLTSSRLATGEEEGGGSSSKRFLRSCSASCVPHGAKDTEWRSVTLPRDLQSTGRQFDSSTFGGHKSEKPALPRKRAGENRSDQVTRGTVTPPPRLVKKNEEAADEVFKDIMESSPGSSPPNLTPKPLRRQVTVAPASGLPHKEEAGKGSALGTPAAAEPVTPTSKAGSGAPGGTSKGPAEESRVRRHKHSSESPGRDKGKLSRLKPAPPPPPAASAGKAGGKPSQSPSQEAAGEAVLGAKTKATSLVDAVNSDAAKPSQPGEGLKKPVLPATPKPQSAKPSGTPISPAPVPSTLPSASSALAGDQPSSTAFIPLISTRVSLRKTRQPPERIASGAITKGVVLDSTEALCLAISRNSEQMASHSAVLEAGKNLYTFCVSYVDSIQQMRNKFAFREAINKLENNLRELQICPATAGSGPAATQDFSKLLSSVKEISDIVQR
# Sequence of Casein kinase I isoform delta (Homo sapiens) (P48730 whole entry, looked up, canonical isoform): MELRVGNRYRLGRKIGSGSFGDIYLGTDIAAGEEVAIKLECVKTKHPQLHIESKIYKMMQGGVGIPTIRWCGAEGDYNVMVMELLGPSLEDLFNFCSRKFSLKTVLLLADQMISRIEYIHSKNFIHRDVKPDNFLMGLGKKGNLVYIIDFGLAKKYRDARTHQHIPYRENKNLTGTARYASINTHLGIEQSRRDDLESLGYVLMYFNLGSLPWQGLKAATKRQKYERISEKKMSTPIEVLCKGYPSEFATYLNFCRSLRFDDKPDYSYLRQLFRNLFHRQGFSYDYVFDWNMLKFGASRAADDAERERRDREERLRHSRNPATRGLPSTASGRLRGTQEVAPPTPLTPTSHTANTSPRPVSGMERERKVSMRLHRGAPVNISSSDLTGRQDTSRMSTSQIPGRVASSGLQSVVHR
Compound,ΔTm [1] [°C],ΔTm [2] [°C],ΔTm [3] [°C],ΔTm [4] [°C],ΔTm [5] [°C],ΔTm [6] [°C],ΔTm [7] [°C],ΔTm [8] [°C]
O=C(CCCCCCNC(=O)c1cnc(N(c2ccccc2)c2ccccc2)nc1)NO,0.66,-2.07,0.61,0.12,-0.11,-0.28,-0.51,-0.68
CCCNC(=O)[C@H]1O[C@@H]1C(=O)N[C@H](C(=O)N1CCC[C@H]1C(=O)O)[C@@H](C)CC,0.43,-1.16,-0.18,-0.02,0.22,-0.39,-1.17,-0.81
COc1cc(-c2cn(C)c(=O)c3cnccc23)cc(OC)c1CN(C)CC(=O)NCCOCCOCCNc1cccc2c1C(=O)N(C1CCC(=O)NC1=O)C2=O (configuration not stated),0.07,-1.54,0.21,0.06,0.14,-0.38,-1.03,-0.75
CC(C)Oc1ccc(C=O)cc1,0.27,-1.93,-0.05,0.18,-0.88,0.02,-1.79,-0.93
O=C(NCc1ccc(F)cc1)C1CCN(S(=O)(=O)c2cc(Cl)cc(Cl)c2)CC1,0.19,1.03,0.65,-0.2,-0.78,1.32,-1.86,0.75
N#Cc1ccc(-c2csc(NN=C3CCCC3)n2)cc1,1.02,-1.71,-3.5,0.34,-3.93,-0.09,-0.22,-1.63
Nc1cccc(Nc2ncc(-c3ccc(Cl)cc3)o2)c1,9.33,0.39,9.01,0.43,7.51,0.54,6.87,-0.45
O=C(NC1CCC1)c1ccc2nc(-c3cccc(NS(=O)(=O)NCCN4CCCCC4)c3)cn2c1,0.57,-2.44,0.18,-0.21,-0.29,0.15,-2.15,0.09
CN(C(=O)CCCOc1ccc2[nH]c(=O)ccc2c1)C1CCCCC1,0.63,-1.68,0.09,-0.15,0.07,0.58,-2.27,-2.36
CNc1nccc(CN([C@H]2CC[C@H](N)CC2)S(=O)(=O)c2ccc(S(=O)(=O)N(Cc3ccc(Cl)cc3)C3CCCC3)cc2)n1,-0.6,-2,-0.02,-0.71,-0.62,-3.03,-2.32,0.19
O=C(c1cc(Cl)c(O)c(Cl)c1)N1CS(=O)(=O)c2ccccc21,0.71,-0.92,0.15,-0.26,0.51,0.24,-2.22,-0.84
CN(Cc1ccccc1)c1ccc2cc(C(=O)O)c(=O)oc2c1,0.44,2.11,0.37,0.11,0,0.54,-1.09,0.17
CCCn1/c(=N/C(=O)c2cccc(C(N)=O)c2)[nH]c2ccccc21,1.41,-1.51,0.06,0.95,-0.17,-1.41,-0.08,-0.27
COc1ccccc1C(=O)Nc1cc2c(cc1N1CCNC[C@H]1C)n(C)c(=O)n2C,0.51,1.74,0.17,0.91,0.41,0.25,-0.29,0.27
C=C(C)[C@@H](CC=C(C)C)C[C@@]12C[C@@H](CC=C(C)C)C(C)(C)[C@@](CC=C(C)C)(C(=O)C(C(=O)c3ccc(O)c(O)c3)=C1O)C2=O,0.52,-5.01,-3.75,0.51,-0.68,-6.65,0.51,-0.01
COc1cc2c(cc1-c1c(C)noc1C)[nH]c1nc(C)nc(Nc3cc(C4CC4)nn3C)c12,0.79,14.9,-0.63,-0.39,0.26,0.59,-0.72,0.66
CCN(CC)c1ccc(C2=NNC(=O)C[C@H]2C)cc1[N+](=O)[O-],0.04,0.2,-0.04,0.06,0.13,-0.11,-0.2,-0.15
Cc1ccnc(NS(=O)(=O)c2ccc(NC(=O)Nc3ccc(S(=O)(=O)Nc4nccc(C)n4)cc3)cc2)n1,0.29,-0.01,0.44,-0.62,-1.11,0.44,-1.78,2.1
C[C@@H](Oc1ccc(S(C)(=O)=O)cc1C(=O)N1C[C@@H]2C[C@]2(c2cc(C(F)(F)F)on2)C1)C(F)(F)F,0.62,-3.24,0.09,-0.17,-0.39,0.07,-2.51,0.43
CC(=O)N[C@@H](Cc1ccc(O)cc1)C(=O)N[C@H](C(=O)N[C@@H](C)C(=O)N[C@H](C=O)CC(=O)O)C(C)C,0.25,-2.08,0.16,0.05,-0.9,-0.12,-1.08,-0.33
COc1cc2c(NC3CCN(C)CC3)cc(-c3ccc(C)o3)nc2cc1OCCCN1CCCC1,0.3,0.18,0.69,0.17,0.49,0.01,0.09,-0.54
CS(=O)(=O)N1CCN(C(=O)c2cnc3ccc(F)cc3c2-c2ccc(C3(C#N)CC3)cc2)CC1,0.07,1.15,0.13,0.11,3.18,0.08,-1.44,0.3
Cc1cc(OCCCNCC(C)(C)C(N)=O)ccc1Cc1c(O[C@@H]2O[C@H](CO)[C@@H](O)[C@H](O)[C@H]2O)n[nH]c1C(C)C,0.7,-2.92,0.08,-0.08,-0.66,0.38,-2.36,0.9
CN1CCN2c3c(cccc31)[C@@H]1CN(CCCC(=O)c3ccc(F)cc3)CC[C@@H]12,-0.01,-0.67,-0.01,-0.14,-0.53,0.07,-0.26,0.32
CCOc1ccc(S(=O)(=O)Nc2ccc(Cl)cc2C#Cc2cnc(C(=O)O)cc2OC)c2ncccc12,0.04,-2.23,-0.26,-7.02,-2.42,-0.03,-2.9,0.7
COc1nc(N)nc(Nc2cc(S(N)(=O)=O)ccc2N[C@@H](c2cccc3c2OC(F)(F)O3)c2ncccc2Cl)n1,1.16,-2.02,-0.4,0.06,-3.33,-12.4,-1.68,0.11
CCn1c(=O)c(C)cn(Cc2nnc(-c3ccc(F)c(OC)c3F)s2)c1=O,0.22,-0.83,0.23,0.22,0,-4.56,-2.75,-0.83
CS(=O)(=O)n1cc2c(n1)CN([C@H]1CO[C@H](c3cc(F)ccc3F)[C@@H](N)C1)C2,0.01,1.23,0.1,-0.33,-0.84,0.32,-2.29,-0.65
COc1cc2c(NCC3CCN(C)CC3)cc(-c3ccc(C)o3)nc2cc1OCCCN1CCCC1,-0.17,-1.85,0.22,0.3,-1.71,0.07,0.46,-1.43
